According to PubChem BioAssay AID1159580 (chemical genetic matrix, 2015):
Screen size: about 5,500 compounds; about 2,000 (36%) were called active. About 18% were inconclusive and are not listed. Cut-off read from the data, not from the text of the source: active = normalized growth mostly below about 0.91 (no sharp cut-off); inconclusive = no clear call, values can overlap the other calls; inactive = mostly above about 0.92. This is one part of the list.

Assay: chemical genetic growth profiling, strain panel (AID 1159580);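 note: tested at 20 µM; growth read once vehicle control cultures reached saturation at 30 °C; 1 = growth at the plate median or of vehicle wells; lower values mean less growth of the strain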
Conditions: growth OD

Measured: normalized growth

C#C[C@]1(OC(C)=O)CCC2C3CCC4=CC(=O)CC[C@@H]4C3CC[C@@]21C (stereo partly drawn)
active: S. cerevisiae deletion strains, locus YLR418C, strain cdc73, active compounds read low 0.803 | S. cerevisiae deletion strains, locus YNL307C, strain MCK1, active compounds read low 0.889 | S. cerevisiae deletion strains, locus YOR184W, strain ser1, active compounds read low 0.829
inactive: S. cerevisiae deletion strains, locus YKL009W, strain mrt4, active compounds read low 0.968 | S. cerevisiae deletion strains, locus YKL068W, active compounds read low 0.973 | S. cerevisiae deletion strains, locus YKL085W, strain MDH1 (second series), active compounds read low 0.967 | S. cerevisiae deletion strains, locus YKL085W, strain MDH1, active compounds read low 0.967 | S. cerevisiae deletion strains, locus YKL160W, strain elf1, active compounds read low 0.964 | S. cerevisiae deletion strains, locus YKL190W, strain CNB1, active compounds read low 0.977 | S. cerevisiae deletion strains, locus YKR001C, strain vps1, active compounds read low 0.945 | S. cerevisiae deletion strains, locus YKR026C, strain gcn3, active compounds read low 0.984 | S. cerevisiae deletion strains, locus YKR091W, strain srl3, active compounds read low 0.992 | S. cerevisiae deletion strains, locus YLL001W, strain dnm1, active compounds read low 0.988 | S. cerevisiae deletion strains, locus YLL026W, active compounds read low 0.99 | S. cerevisiae deletion strains, locus YLL041C, strain sdh2, active compounds read low 0.976 | S. cerevisiae deletion strains, locus YLR027C, strain aat2, active compounds read low 0.988 | S. cerevisiae deletion strains, locus YLR039C, strain RIC1, active compounds read low 0.892 | S. cerevisiae deletion strains, locus YLR058C, strain SHM2, active compounds read low 0.965 | S. cerevisiae deletion strains, locus YLR102C, strain apc9, active compounds read low 0.975 | S. cerevisiae deletion strains, locus YLR113W, strain HOG1, active compounds read low 0.93 | S. cerevisiae deletion strains, locus YLR221C, strain rsa3, active compounds read low 1.02 | S. cerevisiae deletion strains, locus YLR258W, strain gsy2, active compounds read low 0.965 | S. cerevisiae deletion strains, locus YLR262C, strain YPT6 (second series), active compounds read low 0.991 | S. cerevisiae deletion strains, locus YLR262C, strain YPT6, active compounds read low 0.842 | S. cerevisiae deletion strains, locus YLR268W, strain sec22, active compounds read low 0.926 | S. cerevisiae deletion strains, locus YLR320W, strain mms22, active compounds read low 0.969 | S. cerevisiae deletion strains, locus YLR330W, strain CHS5, active compounds read low 0.978 | S. cerevisiae deletion strains, locus YLR342W, strain FKS1 (second series), active compounds read low 0.956 | S. cerevisiae deletion strains, locus YLR342W, strain FKS1, active compounds read low 0.961 | S. cerevisiae deletion strains, locus YLR357W, strain rsc2, active compounds read low 0.975 | S. cerevisiae deletion strains, locus YLR370C, strain arc18, active compounds read low 0.986 | S. cerevisiae deletion strains, locus YLR371W, strain rom2, active compounds read low 0.983 | S. cerevisiae deletion strains, locus YLR384C, strain iki3, active compounds read low 0.991 | S. cerevisiae deletion strains, locus YML016C, strain PPZ1, active compounds read low 0.963 | S. cerevisiae deletion strains, locus YML032C, strain rad52, active compounds read low 0.957 | S. cerevisiae deletion strains, locus YML120C, strain ndi1, active compounds read low 1.02 | S. cerevisiae deletion strains, locus YML124C, strain tub3, active compounds read low 0.962 | S. cerevisiae deletion strains, locus YMR058W, strain fet3, active compounds read low 1 | S. cerevisiae deletion strains, locus YMR078C, strain ctf18, active compounds read low 0.958 | S. cerevisiae deletion strains, locus YMR125W, strain sto1, active compounds read low 0.978 | S. cerevisiae deletion strains, locus YMR129W, active compounds read low 0.973 | S. cerevisiae deletion strains, locus YMR205C, strain PFK2, active compounds read low 0.984 | S. cerevisiae deletion strains, locus YMR223W, strain ubp8, active compounds read low 0.962 | S. cerevisiae deletion strains, locus YMR231W, strain pep5, active compounds read low 1 | S. cerevisiae deletion strains, locus YMR307W, strain GAS1, active compounds read low 1.08 | S. cerevisiae deletion strains, locus YNL067W, strain RPL9B, active compounds read low 0.984 | S. cerevisiae deletion strains, locus YNL071W, strain lat1, active compounds read low 0.986 | S. cerevisiae deletion strains, locus YNL128W, strain TEP1, active compounds read low 0.977 | S. cerevisiae deletion strains, locus YNL153C, strain GIM3, active compounds read low 0.974 | S. cerevisiae deletion strains, locus YNL183C, strain NPR1, active compounds read low 0.927 | S. cerevisiae deletion strains, locus YNL209W, strain ssb2, active compounds read low 0.983 | S. cerevisiae deletion strains, locus YNL233W, strain BNI4, active compounds read low 0.977 | S. cerevisiae deletion strains, locus YNL248C, strain rpa49, active compounds read low 0.963 | S. cerevisiae deletion strains, locus YNL250W, strain rad50, active compounds read low 0.971 | S. cerevisiae deletion strains, locus YNL271C, strain bni1, active compounds read low 0.961 | S. cerevisiae deletion strains, locus YNL298W, strain CLA4, active compounds read low 0.964 | S. cerevisiae deletion strains, locus YNL322C, strain KRE1 (second series), active compounds read low 0.949 | S. cerevisiae deletion strains, locus YNR049C, strain mso1, active compounds read low 0.994 | S. cerevisiae deletion strains, locus YNR052C, strain pop2, active compounds read low 0.932 | S. cerevisiae deletion strains, locus YOL006C, strain TOP1, active compounds read low 0.867 | S. cerevisiae deletion strains, locus YOL012C, strain htz1 1 | S. cerevisiae deletion strains, locus YOL147C, strain pex11, active compounds read low 0.967 | S. cerevisiae deletion strains, locus YOR001W, strain rrp6, active compounds read low 1.02 | S. cerevisiae deletion strains, locus YOR061W, strain CKA2, active compounds read low 0.942 | S. cerevisiae deletion strains, locus YOR069W, strain VPS5, active compounds read low 0.974 | S. cerevisiae deletion strains, locus YOR070C, strain gyp1, active compounds read low 0.994 | S. cerevisiae deletion strains, locus YOR080W, strain dia2, active compounds read low 0.978 | S. cerevisiae deletion strains, locus YOR083W, strain WHI5, active compounds read low 0.937 | S. cerevisiae deletion strains, locus YOR106W, strain vam3, active compounds read low 0.982 | S. cerevisiae deletion strains, locus YOR136W, strain idh2, active compounds read low 0.992 | S. cerevisiae deletion strains, locus YOR144C, strain elg1, active compounds read low 0.97 | S. cerevisiae deletion strains, locus YOR231W, strain MKK1, active compounds read low 0.956 | S. cerevisiae deletion strains, locus YOR265W, strain rbl2, active compounds read low 0.998 | S. cerevisiae deletion strains, locus YOR270C, strain vph1, active compounds read low 0.996 | S. cerevisiae deletion strains, locus YOR290C, strain snf2, active compounds read low 0.961 | S. cerevisiae deletion strains, locus YOR316C, strain cot1, active compounds read low 0.969 | S. cerevisiae deletion strains, locus YPL051W, strain arl3, active compounds read low 0.98 | S. cerevisiae deletion strains, locus YPL078C, strain atp4, active compounds read low 0.968 | S. cerevisiae deletion strains, locus YPL106C, strain sse1, active compounds read low 0.939 | S. cerevisiae deletion strains, locus YPL240C, strain hsp82, active compounds read low 0.989 | S. cerevisiae deletion strains, locus YPL241C, strain CIN2, active compounds read low 0.975 | S. cerevisiae deletion strains, locus YPL256C, strain CLN2, active compounds read low 0.88 | S. cerevisiae deletion strains, locus YPR119W, strain clb2, active compounds read low 0.972 | S. cerevisiae deletion strains, locus YPR141C, strain kar3, active compounds read low 0.946 | S. cerevisiae deletion strains, locus YPR163C, strain tif3, active compounds read low 0.966 | S. cerevisiae deletion strains, locus YPR167C, strain met16, active compounds read low 0.958 | S. cerevisiae deletion strains, strain wtn01, active compounds read low 0.936 | S. cerevisiae strains, strain wild type, active compounds read low 0.953
